Laboratory results as given in PubChem BioAssay (Tox21).
Results filed as inconclusive are left out. Active and inactive are the calls of the source. Unless noted, calls come from the whole dose curve; as a rule, active = well fitted curve in the direction sought with a large enough effect in the repeat runs; inconclusive = weak or mixed curves; inactive = no such curve, though single readings can be large; an effect the other way counts as inactive or inconclusive.

Assays:
[1] = qHTS assay to identify small molecule antagonists of the estrogen receptor alpha (ER-alpha) signaling pathway using the BG1 cell line in the presence of 0.1 nM 17-beta-estradiol - cell viability counter screen (AID 1259241); note: nearly all actives have a fitted effect of over 40% in size
Summary of the method: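 The cell line endogenously expresses full-length ER-alpha and carries four EREs driving luciferase. Cells are cultured 5 days hormone-free, treated 22 hr with compounds and 0.1 nM estradiol, then viability is read by fluorescence.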

[2] = qHTS assay to identify small molecule phospholipidosis (PLD) inducers (AID 1259344; active = well fitted curve in the direction sought with a large enough effect; an effect the other way counts as inactive or inconclusive; note: potency is the fitted concentration of half-maximal effect)
Summary of the method: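 Fluorescent phospholipid staining (LipidTOX Red) measured by automated microscopy in fixed HepG2 cells after 24 h treatment; nuclei counterstained with Hoechst 33342; amiodarone as reference inducer.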

[3] = qHTS assay to identify small molecule HDAC inhibitors (AID 1259364); note: nearly all actives have a fitted effect of over 45% in size; note: potency is the fitted concentration of half-maximal effect
Summary of the method: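 Wild-type HCT-116 cells, plated overnight at 37 C, exposed to compounds 2 hr at 37 C; luminogenic HDAC-Glo substrate then added 30 min at room temperature. Luminescence reports relative endogenous class I/II HDAC activity.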

[4] = qHTS assay to identify small molecule agonists of the sonic hedgehog signaling (Shh) pathway - cell viability counter screen (AID 1259366); note: nearly all actives have a fitted effect of over 50% in size; note: potency is the fitted concentration of half-maximal effect
Summary of the method: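 Viability measured fluorometrically (CellTiter-Fluor, 1hr, 37C) in 3T3 Gli1-Luc reporter cells after 23hr compound exposure within a 24hr incubation at 37C/5% CO2.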

[5] = qHTS assay to identify small molecule antagonists of the sonic hedgehog signaling (Shh) pathway - cell viability counter screen (AID 1259367); note: nearly all actives have a fitted effect of over 55% in size; note: potency is the fitted concentration of half-maximal effect
Summary of the method: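 Using CellTiter-Fluor, viability of Gli1-Luc reporter 3T3 cells is read by fluorescence in the wells used for the Shh luciferase assay. Treatment lasts 23 hr with conditioned medium, then reagent 1 hr at 37C.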

[6] = qHTS assay to identify small molecule agonists of the sonic hedgehog signaling (Shh) pathway (AID 1259368; calls by dose curve;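 note: NIH/3T3-derived 3T3Gli1-Luc cells carrying a stable Gli1-driven firefly luciferase reporter; series mostly up to about 92 µM; nearly all actives have a fitted effect of over 15% in size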)
Summary of the method: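 NIH/3T3-derived 3T3Gli1-Luc cells with stably integrated Gli1-driven firefly luciferase, 2,000 cells/well, compounds added after 4 hr. Incubated 24 hr at 37C, 5% CO2; luminescence read after 30 min with luciferase reagent at room temperature.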

[7] = qHTS assay to identify small molecule antagonists of the sonic hedgehog signaling (Shh) pathway (AID 1259369; calls by dose curve; note: nearly all actives have a fitted effect of over 45% in size; note: potency is the fitted concentration of half-maximal effect)
Summary of the method: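 NIH/3T3-derived Gli1-Luc reporter cells plated 4 h, dosed with compound, then stimulated with conditioned medium for 24 h at 37 C. Firefly luciferase luminescence read after 30 min with detection reagent at room temperature.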

[8] = target: Estrogen receptor beta (Homo sapiens) (UniProt Q92731); assay: qHTS assay to identify small molecule agonists of the estrogen receptor beta (ER-beta) signaling pathway (AID 1259377; active = well fitted activation curve with a large enough effect in the signal ratio in the repeat runs, not every such curve was filed as active; the % refers to the signal ratio)
Summary of the method: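 A UAS-controlled beta-lactamase reporter in ER-beta-UAS-bla HEK293T cells reports receptor activation. Compounds act for 16 hr at 37C in 2% charcoal-stripped serum, and a FRET substrate is read by fluorescence after 2 hours.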

[9] = target: Estrogen receptor beta (Homo sapiens) (UniProt Q92731); assay: qHTS assay to identify small molecule antagonists of the estrogen receptor beta (ER-beta) signaling pathway (AID 1259378; active = well fitted inhibition curve with a large enough effect in the signal ratio in the repeat runs, not every such curve was filed as active; the % refers to the signal ratio; note: potency is the fitted concentration of half-maximal effect)
Summary of the method: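 Antagonist mode: compounds added to beta-lactamase reporter HEK293T ER-beta-UAS cells stimulated with E2 (1nM final), 16 hr at 37C. LiveBLAzer B/G FRET substrate, 2 hours room temperature, fluorescence read-out.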

[10] = qHTS assay to identify small molecule agonists of the estrogen receptor beta (ER-beta) signaling pathway - cell viability counter screen (AID 1259380); note: nearly all actives have a fitted effect of over 30% in size; note: potency is the fitted concentration of half-maximal effect
Summary of the method: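 ER-beta-UAS-bla HEK293T cells in medium with 2% charcoal-stripped FBS, pre-incubated 6 hr, then treated 16 hr at 37C. Cytotoxicity read in the same wells by CellTiter-Glo luminescence after 30 min at room temperature.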

[11] = qHTS assay to identify small molecule antagonists of the estrogen receptor beta (ER-beta) signaling pathway - cell viability counter screen (AID 1259382); note: nearly all actives have a fitted effect of over 55% in size; note: potency is the fitted concentration of half-maximal effect
Summary of the method: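 ER-beta-UAS-bla HEK293T cells in 2% charcoal-stripped FBS medium, treated with compound plus 1 nM 17-beta-estradiol for 16 h at 37C. Viability read by CellTiter-Glo luminescence after 30 min at room temperature in the same wells.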

[12] = target: Estrogen receptor (Homo sapiens) (UniProt P03372); assay: qHTS assay to identify small molecule agonists of the estrogen receptor alpha (ER-alpha) signaling pathway in the presence of an antagonist (AID 1259383; calls by dose curve; note: top concentration of the series differs between compounds; nearly all actives have a fitted effect of over 15% in size)
Summary of the method: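 VM7Luc4E2 cells express endogenous full-length ER-alpha with an ERE-luciferase reporter and were hormone-deprived for 5 days. Compounds at 15 concentrations were added with 10.0nM ICI-182,780 for 22hr at 37C. Luminescence was read with ONE-Glo.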

[13] = qHTS assay to identify small molecule agonists or antagonists of the thyroid stimulating hormone receptor (TSHR) signaling pathway - wild type cell line counter screen (AID 1259384; calls by dose curve)
Summary of the method: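 Counter screen in untransfected Hek293: compounds (15-point titration, triplicate) plus phosphodiesterase inhibitor Ro20-1724 added after 18 h plating; 30 min RT. Intracellular cAMP via competitive d2/cryptate immunoassay, 1 h incubation.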

[14] = target: Thyrotropin receptor (Homo sapiens) (UniProt P16473); assay: qHTS assay to identify small molecule antagonists of the thyroid stimulating hormone receptor (TSHR) signaling pathway (AID 1259385; calls by dose curve; note: nearly all actives have a fitted effect of over 20% in size; note: potency is the fitted concentration of half-maximal effect)
Summary of the method: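 Antagonist mode: compound-treated TSHR-expressing HEK293 cells were stimulated with 1.5 ng/mL TSH (final) in presence of Ro20-1724 for 30 min at RT. HTRF cAMP detection after 1 h; each compound tested at 15 concentrations, triplicate.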

[15] = qHTS assay to identify small molecule antagonists of the androgen receptor (AR) signaling pathway using the MDA cell line in the presence of 0.5 nM R1881 - cell viability counter screen (AID 1259242); note: nearly all actives have a fitted effect of over 45% in size
Summary of the method: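 MDA-kb2 cells (MMTV-luciferase, AR/GR responsive) were treated with compounds plus 0.5 nM R1881 (final) for 16 hr at 37C, 0% CO2. Viability was then read in the same wells as live-cell protease fluorescence (CellTiter-Fluor, 30 min).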

[16] = qHTS assay to identify small molecule HDAC inhibitors - cell viability counter screen (AID 1259365); note: series mostly up to about 92 µM; nearly all actives have a fitted effect of over 50% in size
Summary of the method: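 Viability readout: CellTiter-Glo luminescence. Wild-type HCT-116 cells, 2hr compound treatment following overnight attachment at 37 C.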

[17] = qHTS assay to identify small molecule agonists of the androgen receptor (AR) signaling pathway in the presence of an antagonist - cell viability counter screen (AID 1259379); note: nearly all actives have a fitted effect of over 25% in size; note: potency is the fitted concentration of half-maximal effect
Summary of the method: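 MDA-kb2 cells (MMTV-luciferase, AR/GR), 3,000/well, 5 h attachment, then 3.0 µM nilutamide (final) and compounds at 15 concentrations. Viability by CellTiter-Fluor fluorescence after 16 h at 37 °C, 0% CO2, in the reporter wells.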

[18] = target: Estrogen receptor (Homo sapiens) (UniProt P03372); assay: qHTS assay to identify small molecule antagonists of the estrogen receptor alpha (ER-alpha) signaling pathway using the BG1 cell line in the presence of 0.1 nM 17-beta-estradiol (AID 1259244); note: nearly all actives have a fitted effect of over 50% in size
Summary of the method: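 VM7Luc4E2 cells (endogenous full-length ER-alpha, 4×ERE-luciferase), kept 5 days in phenol red-free, charcoal-stripped FBS medium; 4,000 cells/well. Compounds added with 0.1 nM (final) 17beta-estradiol, 22 hr at 37C; luminescence read with ONE-Glo after 30 min.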

[19] = target: Androgen receptor (Homo sapiens) (UniProt P10275); assay: qHTS assay to identify small molecule antagonists of the androgen receptor (AR) signaling pathway using the MDA cell line in the presence of 0.5 nM R1881 (AID 1259243); note: nearly all actives have a fitted effect of over 50% in size; note: potency is the fitted concentration of half-maximal effect
Summary of the method: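 MDA-kb2 cells (MMTV-luciferase, responsive to AR and GR) at 3,000/well, rested 5 h at 37C, 0% CO2, then given compounds plus 0.5 nM R1881 (final) for 16 hr. Luciferase read with ONE-Glo after 30 min at room temperature.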

[20] = target: Androgen receptor (Homo sapiens) (UniProt P10275); assay: qHTS assay to identify small molecule agonists of the androgen receptor (AR) signaling pathway in the presence of an antagonist (AID 1259381; calls by dose curve; note: nearly all actives have a fitted effect of over 15% in size)
Summary of the method: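 MDA-kb2 cells carrying MMTV-luciferase (AR/GR responsive), 3,000 cells/well, co-treated with 3.0 uM nilutamide final. Compounds at 15 concentrations, 16 hr at 37C without CO2. Luciferase luminescence read after 30 min with ONE-Glo.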

Measured: Potency

Androgen receptor (Homo sapiens), sequence (P10275 whole entry, looked up): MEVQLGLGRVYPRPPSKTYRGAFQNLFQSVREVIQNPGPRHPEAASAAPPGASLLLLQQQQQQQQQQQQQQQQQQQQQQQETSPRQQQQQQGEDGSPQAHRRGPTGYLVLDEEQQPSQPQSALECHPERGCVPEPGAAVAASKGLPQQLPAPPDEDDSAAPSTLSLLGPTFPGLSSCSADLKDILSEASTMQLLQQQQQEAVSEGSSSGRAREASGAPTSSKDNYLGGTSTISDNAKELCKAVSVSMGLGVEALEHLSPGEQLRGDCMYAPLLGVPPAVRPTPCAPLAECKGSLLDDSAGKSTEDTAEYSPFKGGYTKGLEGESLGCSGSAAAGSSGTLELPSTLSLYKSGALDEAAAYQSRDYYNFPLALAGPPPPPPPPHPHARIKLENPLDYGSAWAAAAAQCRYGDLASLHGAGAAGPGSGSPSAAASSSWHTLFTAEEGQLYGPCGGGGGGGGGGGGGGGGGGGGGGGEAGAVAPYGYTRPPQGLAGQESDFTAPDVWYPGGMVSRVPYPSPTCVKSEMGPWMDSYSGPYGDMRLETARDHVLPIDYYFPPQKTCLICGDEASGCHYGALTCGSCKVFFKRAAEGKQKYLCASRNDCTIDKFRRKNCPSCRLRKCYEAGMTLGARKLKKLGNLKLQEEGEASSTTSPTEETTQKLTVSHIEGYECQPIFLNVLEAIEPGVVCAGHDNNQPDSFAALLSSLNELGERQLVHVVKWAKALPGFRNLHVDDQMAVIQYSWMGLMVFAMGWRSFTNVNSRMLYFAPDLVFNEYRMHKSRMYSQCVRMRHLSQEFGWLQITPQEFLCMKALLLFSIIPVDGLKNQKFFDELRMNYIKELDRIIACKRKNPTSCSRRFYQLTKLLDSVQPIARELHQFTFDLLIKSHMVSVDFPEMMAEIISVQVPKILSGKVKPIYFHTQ
Estrogen receptor beta (Homo sapiens), sequence (Q92731 whole entry, looked up): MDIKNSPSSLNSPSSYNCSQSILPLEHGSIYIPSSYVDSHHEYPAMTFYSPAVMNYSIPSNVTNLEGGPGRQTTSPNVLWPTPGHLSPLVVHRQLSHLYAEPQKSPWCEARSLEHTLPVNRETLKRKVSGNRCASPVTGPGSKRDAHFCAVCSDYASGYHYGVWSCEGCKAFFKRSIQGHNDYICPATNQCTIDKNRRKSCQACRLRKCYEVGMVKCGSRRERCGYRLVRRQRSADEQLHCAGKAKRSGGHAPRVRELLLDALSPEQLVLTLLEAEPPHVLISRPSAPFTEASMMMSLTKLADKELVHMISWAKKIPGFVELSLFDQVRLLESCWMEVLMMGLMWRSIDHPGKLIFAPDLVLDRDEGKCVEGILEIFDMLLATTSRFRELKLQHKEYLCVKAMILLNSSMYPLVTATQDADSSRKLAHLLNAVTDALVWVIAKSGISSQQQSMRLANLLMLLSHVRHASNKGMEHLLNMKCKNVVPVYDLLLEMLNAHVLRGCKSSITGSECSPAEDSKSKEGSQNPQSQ
Thyrotropin receptor (Homo sapiens), sequence (P16473 whole entry, looked up): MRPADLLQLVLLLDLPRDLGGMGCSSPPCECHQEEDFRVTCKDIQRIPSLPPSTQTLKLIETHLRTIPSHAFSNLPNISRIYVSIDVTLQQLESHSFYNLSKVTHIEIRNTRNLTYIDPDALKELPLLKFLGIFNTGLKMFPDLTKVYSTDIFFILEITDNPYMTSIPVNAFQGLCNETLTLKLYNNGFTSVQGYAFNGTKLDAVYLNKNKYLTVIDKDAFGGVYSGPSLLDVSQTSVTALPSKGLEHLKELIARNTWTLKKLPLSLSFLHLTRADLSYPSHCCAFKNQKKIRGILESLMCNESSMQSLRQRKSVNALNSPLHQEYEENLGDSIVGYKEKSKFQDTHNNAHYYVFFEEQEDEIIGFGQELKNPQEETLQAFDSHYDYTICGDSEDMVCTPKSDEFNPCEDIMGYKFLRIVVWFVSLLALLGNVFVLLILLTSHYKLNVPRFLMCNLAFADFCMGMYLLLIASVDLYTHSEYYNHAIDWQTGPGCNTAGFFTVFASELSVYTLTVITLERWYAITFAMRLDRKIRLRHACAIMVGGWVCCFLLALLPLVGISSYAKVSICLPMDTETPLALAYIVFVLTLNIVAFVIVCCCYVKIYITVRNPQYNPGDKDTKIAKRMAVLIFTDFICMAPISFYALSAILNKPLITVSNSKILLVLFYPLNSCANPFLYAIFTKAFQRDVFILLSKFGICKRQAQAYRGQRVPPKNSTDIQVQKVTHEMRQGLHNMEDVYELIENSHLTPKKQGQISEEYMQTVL
Estrogen receptor (Homo sapiens), sequence (P03372 whole entry, looked up): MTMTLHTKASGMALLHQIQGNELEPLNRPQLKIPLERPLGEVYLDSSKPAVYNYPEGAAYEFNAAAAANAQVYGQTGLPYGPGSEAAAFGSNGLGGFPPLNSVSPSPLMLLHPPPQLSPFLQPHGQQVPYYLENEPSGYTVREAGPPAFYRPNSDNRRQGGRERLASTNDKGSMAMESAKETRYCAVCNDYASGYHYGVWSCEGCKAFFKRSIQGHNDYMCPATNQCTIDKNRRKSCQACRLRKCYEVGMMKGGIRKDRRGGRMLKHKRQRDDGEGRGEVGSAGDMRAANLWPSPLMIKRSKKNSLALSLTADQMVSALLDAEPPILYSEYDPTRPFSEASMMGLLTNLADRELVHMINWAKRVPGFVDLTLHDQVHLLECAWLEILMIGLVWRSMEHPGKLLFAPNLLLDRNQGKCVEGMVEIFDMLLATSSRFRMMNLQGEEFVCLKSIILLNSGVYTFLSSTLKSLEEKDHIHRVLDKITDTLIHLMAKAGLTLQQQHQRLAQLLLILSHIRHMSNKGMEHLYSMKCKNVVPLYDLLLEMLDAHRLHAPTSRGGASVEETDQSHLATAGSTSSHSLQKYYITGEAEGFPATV

O[C@@H](CNC[C@H](O)[C@H]1CCc2cc(F)ccc2O1)[C@@H]1CCc2cc(F)ccc2O1
active: [2] 3.55 µM | [4] 29.8 µM | [5] 29.8 µM | [7] 13.3 µM | [9] 8.41 µM | [10] 11.9 µM | [11] 21.1 µM
inactive: [1] | [3] | [6] | [8] | [12] | [13] | [14]

CC/C=C\C/C=C\C/C=C\CCCCCCCC(=O)OCC
inactive: [1] | [15] | [3] | [16] | [4] | [5] | [8] | [17] | [11] | [13] | [14]

Cc1ccccc1S(N)(=O)=O
not listed: [2] | [8] | [9] | [10] | [12] | [18] | [19] | [20]
inactive: all other assays above

CCCCCCC(CO)CCCC (stereo unspecified)
not listed: [2] | [8] | [9] | [12] | [17] | [18] | [19] | [20]
inactive: all other assays above

O=c1[nH]c2cc(C(F)(F)F)c(N3CCOCC3)cc2n(CP(=O)(O)O)c1=O
not listed: [1] | [8] | [13] | [14] | [19] | [20]
inactive: all other assays above

O=C(O)CCCc1c[nH]c2ccccc12
not listed: [2] | [12] | [16] | [17] | [18] | [19] | [20]
inactive: all other assays above

O=S(=O)(O)CO
not listed: [2] | [8] | [9] | [12] | [18] | [19] | [20]
inactive: all other assays above

CC(C)(C(=O)c1cccnc1)c1cccnc1
inactive: [15] | [18] | [2] | [3] | [16] | [4] | [5] | [6] | [11] | [12] | [13]

C=C(C)c1ccccc1
not listed: [2] | [4] | [6] | [12] | [14] | [18] | [19] | [20]
inactive: all other assays above

CCCCCCCCCCCCCOS(=O)(=O)O
active: [10] 54.5 µM
not listed: [1] | [2] | [8] | [9] | [11] | [12] | [18]
inactive: all other assays above

COC(CC(C)CCCC(C)(C)O)OC (stereo unspecified)
inactive: [1] | [15] | [3] | [4] | [5] | [7] | [17] | [10] | [11] | [13] | [14]

Cc1ccc(Nc2c(F)cccc2Cl)c(CC(=O)O)c1
not listed: [1] | [8] | [9] | [10] | [11] | [19] | [20]
inactive: all other assays above

CN(C)CC/C=C1\c2ccccc2Sc2ccc(Cl)cc21
active: [19] 29.8 µM | [4] 26.6 µM | [17] 29.8 µM | [10] 23.7 µM | [11] 18.8 µM | [14] 26.6 µM
inactive: [1] | [18] | [3] | [6] | [20] | [12] | [13]

CCC1CCC(CCC(=O)O)C1 (stereo unspecified)
inactive: [1] | [15] | [3] | [5] | [6] | [7] | [17] | [13] | [14]

CC(C)(O)c1coc(S(=O)(=O)NC(=O)Nc2c3c(cc4c2CCC4)CCC3)c1
inactive: [1] | [15] | [3] | [16] | [4] | [8] | [9] | [17] | [11] | [13]
active: [7] 54.5 µM

CCCC(=O)OC(=O)CCC
not listed: [2] | [3] | [12] | [14] | [18] | [19] | [20]
inactive: all other assays above

COc1ccc(-c2cc(=S)ss2)cc1
active: [3] 11.9 µM | [9] 13.3 µM
not listed: [1] | [12] | [14] | [17] | [19] | [20]
inactive: all other assays above

CCCCCCCCCCCCCC(=O)OCC(O)CO (stereo unspecified)
not listed: [1] | [2] | [12] | [17] | [18]
inactive: all other assays above

COc1cc(NC(C)CCCN)c2ncccc2c1 (stereo unspecified)
not listed: [1] | [19] | [20]
inactive: all other assays above
